Screens (PubChem BioAssay)
ALR H2O2 inh – inhibitors of human ALR sulfhydryl oxidase, primary screen, biochemical, H2O2 detection, HRP-luminol luminescence, single point; purified ALR, DTT oxidation; AID 485317, 2010; 290,000 tested, 3.8% active; inhibition, % (concentration not given with the values);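 active = mean replicate inhibition above about 79%, with every replicate also reaching it, limit read from the data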
SUMO Mot1 rescue – yeast Mot1-301 growth rescue at high temperature, primary screen, SUMOylation pathway inhibitor project, S. cerevisiae, ATP luminescence, 38.5C | growth rescue, % at 18.8 µM | AID 2716, 2010 | S. cerevisiae Mot1-301 growth rescue; percent above DMSO median, 100 means doubled | 320,000 tested, 1% active;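 active = every valid replicate shows activation above 250% relative to neutral control wells; inactive = the rest, any valid replicate at or below 250%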;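 also: OY570 slx delta 5 strain wells were the positive control but not used for scaling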
Efflux pump inh – inhibitors of Candida efflux pumps in yeast, primary screen, S. cerevisiae, Nile Red, multiplex. S. cerevisiae Candida pump triplex. inhibition, % at 10 µM. 330,000 tested, 0.44% active;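 active = plate passing quality check with inhibition over a set limit, or well fluorescence over plate mean plus 4 SD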;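 also: Nile Red retained in pooled yeast measured as flow cytometry median fluorescence; 0% = buffer negative control and 100% = Enniatin B positive control; higher means more Nile Red kept so more efflux inhibition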
AHR act – AHR activators, primary screen, cell-based, luminescence, luciferase reporter, human | Aryl hydrocarbon receptor (Homo sapiens), P35869 | AHR-responsive luciferase reporter cells | activation, % at 5 µM | 320,000 tested, 2.5% active; in the data active = activation above about 47%;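 also: 0% = vehicle wells and 100% = reference agonist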
Target sequence (P35869 whole entry, looked up): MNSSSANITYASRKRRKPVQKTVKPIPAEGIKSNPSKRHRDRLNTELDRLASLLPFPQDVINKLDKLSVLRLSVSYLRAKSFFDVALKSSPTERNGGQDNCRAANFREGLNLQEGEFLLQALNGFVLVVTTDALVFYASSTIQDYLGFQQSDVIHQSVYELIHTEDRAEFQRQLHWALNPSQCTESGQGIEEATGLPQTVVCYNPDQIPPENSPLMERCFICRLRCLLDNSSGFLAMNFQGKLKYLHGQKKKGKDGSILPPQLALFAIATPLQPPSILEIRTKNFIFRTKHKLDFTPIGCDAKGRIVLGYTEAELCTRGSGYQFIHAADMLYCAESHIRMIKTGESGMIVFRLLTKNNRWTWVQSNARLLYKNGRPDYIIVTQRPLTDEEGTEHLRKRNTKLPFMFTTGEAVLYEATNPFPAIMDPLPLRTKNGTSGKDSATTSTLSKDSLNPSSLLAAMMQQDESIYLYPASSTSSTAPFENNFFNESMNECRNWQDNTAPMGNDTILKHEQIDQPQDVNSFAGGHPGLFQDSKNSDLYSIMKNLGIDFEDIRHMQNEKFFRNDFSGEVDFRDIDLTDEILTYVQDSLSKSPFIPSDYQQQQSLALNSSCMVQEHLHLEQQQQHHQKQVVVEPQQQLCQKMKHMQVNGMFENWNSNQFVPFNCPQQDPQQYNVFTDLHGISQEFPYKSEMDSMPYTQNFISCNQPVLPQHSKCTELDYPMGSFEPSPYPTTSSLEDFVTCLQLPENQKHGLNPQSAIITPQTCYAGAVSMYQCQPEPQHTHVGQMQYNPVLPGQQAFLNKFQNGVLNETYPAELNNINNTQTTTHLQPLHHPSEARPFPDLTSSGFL
VLA-4 inh – inhibition in human VLA-4 binding assay, primary screen, VLA-4 allosteric modulator project, MLPCN library, flow cytometry, VLA-4 expressing cells. Integrin alpha-4 (Homo sapiens), P13612. ligand binding flow cytometry. inhibition, % (about 7 µM as worked out from the volumes in the protocol). 330,000 tested, 0.2% active. AID 2557, 2010; in the data active = inhibition above about 50%
A1 inh – caspase 3/7 activation in MEF A1-2A-BIM cells, primary screen, A1 inhibitor project, cell-based, luminescence, HTS; Caspase-Glo 3/7 luminescence, 3 h; percent of clofoctol response, vehicle zero; caspase activation, % (test concentration not listed); 330,000 tested, 0.066% active;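 active = over half of replicate activation scores above 10%, or exactly half above 10 with the replicate mean above 10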
Active calls of the source: *; ? = inconclusive; . = no result given; + = active, no number. Hits are enriched below; roughly 7.2% of the tested compounds scored in any of these assays.

SMILES	ALR H2O2 inh	SUMO Mot1 rescue	Efflux pump inh	AHR act	VLA-4 inh	A1 inh
CCN(CC)CCn1c2ccccc2c2nc3ccc([N+](=O)[O-])cc3cc21	-10	11	0	6	3	0
CCN(CC)C(=O)CSc1nnc2c3ccccc3n(C)c2n1	-9	7	0	15	19	-1
COc1ccc(-c2nn(-c3ccccc3)cc2C(N)=O)cc1OC	3	69	0	75*	11	0
N#C/C(=C\c1cccnc1)c1nc2c(s1)CCCC2	98*	-5	0	30	0	-2
COc1cc(OC)cc(-c2c(-c3cccs3)c3cc(-c4ccc5cc[nH]c5c4)ccc3n2C)c1	1	11	0	12	30	0
C=CCn1c(=N)n(CC(=O)OCC)c2ccccc21	99*	5	0	0	0	1
Brc1ccc(-c2nc3ncccn3c2Nc2ccc3c(c2)OCCO3)o1	98*	.	0	3	25	-1
O=C(CCn1c(=S)[nH]c2ccccc2c1=O)NCCCN1CCOCC1	8	-11	0	2	-14	1
COc1ccc(CNC(=O)CN(C)S(=O)(=O)c2ccc(Cl)cc2)cc1	-5	339*	0	-1	1	0
c1ccc2c(c1)[nH]c1c(N3CCCC3)ncnc12	-4	-16	0	65*	-4	1
COc1ccc(OC)c(-c2cc(C(=O)Nc3cccc(Cl)c3)no2)c1	0	0	0	55*	4	0
COc1cc(NC(=O)C2CC2)c(OC)cc1NC(=O)CCC(=O)NC1CCN(Cc2ccccc2)CC1	-1	-8	0	0	14	0
CC(C)CCNC(=O)C1CCC(=O)N1CCc1ccccc1 (stereo not drawn)	.	7	0	4	-6	0
COC(=O)C1=C(N)N(c2ccccc2F)C2=C(C(=O)CC(C)(C)C2)C1c1ccc(OC)c(OC)c1 (stereo not drawn)	.	-12	0	8	-11	0
Cc1cccc(NC(=O)c2cccc(C(=O)Nc3cccc(C)n3)c2)n1	-8	9	0	50*	-11	0
O=c1cc[nH]c2c1ccc1cccnc12	4	10	0	2	15	0
CCOc1cc(C2NC(=O)c3ccccc3O2)ccc1OC(C)C (stereo not drawn)	-14	-23	0	3	11	0
Cc1ccc(/C=N/n2c(-c3cccnc3)n[nH]c2=S)o1	31	-1	0	4	-6	0
CN(C(=O)c1cccs1)c1ccc(OCC(=O)N2CCC(C(N)=O)CC2)cc1	-13	203	0	-2	2	0
CCN1CCCc2cc(CN(CCN3CCOCC3)C(=S)Nc3ccccc3C)ccc21	99*	-33	0	2	-4	0
CCc1ccc(OCC(O)CN2CCN(c3ccc(OC)cc3)CC2)cc1 (stereo not drawn)	94*	-12	0	0	10	0
Cc1cccc(-c2nnn3c2nc(NCCc2ccc(S(N)(=O)=O)cc2)c2ccccc23)c1	43	15	0	50*	14	0
COc1ccccc1C(=O)Nc1ccccc1SC(=O)c1ccccc1OC	-3	4	0	53*	38	0
COc1ccc(C2c3[nH]c4ccccc4c3CCN2Cc2ccoc2)c(F)c1 (stereo not drawn)	-17	.	0	47*	19	-1
CCCn1ncc2c(Nc3ccc(C)c(C)c3)ncnc21	96*	-17	0	5	-1	-1
SMILES	ALR H2O2 inh	SUMO Mot1 rescue	Efflux pump inh	AHR act	VLA-4 inh	A1 inh
CCOC(=O)Cc1csc(NC(=O)Cc2ccc([N+](=O)[O-])cc2)n1	98*	-3	1	-6	3	1
CC1Cc2nc(SCC(=O)Nc3nc4ccccc4s3)n(C)c(=O)c2S1 (stereo not drawn)	99*	7	0	60*	1	1
C=CCn1c(=N)n(CC(O)COc2ccccc2OC)c2ccccc21 (stereo not drawn)	1	-20	0	62*	-19	1
O=C1/C(=C\c2c(NCCOCCO)nc3ccccn3c2=O)SC(=S)N1Cc1ccco1	11	-13	0	-2	-57	9.1*
O=C(CN1C(=O)NC2(CCCc3ccccc32)C1=O)c1ccc(F)c(F)c1 (stereo not drawn)	-9	5	0	0	13	0
Cn1cc(C(CO)Cc2ccccc2)c2ccccc21 (stereo not drawn)	?	-2	0	11	-7	2
COc1cc(OC)cc(-c2nc(-c3ccccc3OC)no2)c1	.	6	0	18	-2	0
C[C@@H]1CCC(=O)N(CC[C@H](Oc2ccccc2)c2ccccc2)CC1	.	-9	0	2	26	0
CCCCC(=O)Nc1nnc(S(=O)(=O)N2CCCCCC2)s1	0	-6	0	-1	-9	1
S=c1[nH]nc(COc2ccccc2)n1/N=C/C=C/c1ccco1	97*	-4	0	5	-5	0
COc1ccc(C(=O)/C=C/c2cccs2)c(OC(=O)N2CCOCC2)c1	9	-16	0	6	19	1
Nc1cccc(CP(=O)(c2ccccc2)c2ccccc2)c1	.	-7	0	-2	1	1
C/C(=N/NC(=O)c1ccncc1)c1ccccc1	-9	77	0	13	15	-3
Cc1noc(C)c1C(=O)Nc1ccc(N(C)C)cc1	99*	1	0	14	2	0
C=CCn1c(C(CCCC)CC(O)COCC(C)C)n[nH]c1=S (stereo not drawn)	14	-8	0	-1	-7	1
O=C(CN1C2=NCCCN2c2ccccc21)c1ccc(Cl)cc1Cl	-38	8	0	59*	-21	1
CON(C)C(=O)CC(CNC(=O)OC(C)(C)C)c1ccc(Cl)cc1 (stereo not drawn)	-4	4	0	0	-5	2
CCCN1C(=O)/C(=C/c2ccccc2OCc2ccc(C(=O)O)cc2)NC1=S	79*	-14	0	4	-8	1
CCOc1cccc(C(=O)Nc2ccc(NC(=O)c3cc4ccccc4o3)c(OC)c2)c1	0	65	0	8	-9	-1
COc1ccc(-c2nn(-c3ccccc3)cc2/C=C/C(=O)OCC(=O)Nc2ccccc2C#N)cc1	-9	22	0	4	-2	24*
CCOC(=O)N1CCN=C1SCc1ccc(Cl)c(Cl)c1	99*	115	0	-1	29	0
O=C1CCCC(O)=C1N=Nc1ccc2c(c1)OCO2	-4	8	0	6	8	-1
